Source: PubChem BioAssay
TROY signal inh – blocks TROY-dependent signaling in reporter cells; Q293 LMP1-TROYcd NF-kB luciferase reporter, 4 h; actives 0.98% (n = 360,000); AID 1347056; inhibition, % at 10 µM;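 active means compounds whose plate-normalised and pattern-corrected inhibition of the luciferase reporter signal at the single screening dose is 50% or more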
LMP1 NFkB inh – reduces LMP1-driven NF-kappaB luciferase signal; LMP1-induced NF-kappaB luciferase reporter cells, luminescence; inhibition, % at 12.5 µM; actives 0.69% (n = 350,000); in the data active means inhibition above about 41%; inconclusive means no clear call, values can overlap the other calls
MITF act – MITF TRPM1 promoter activation in melanoma cells; actives 0.75% (n = 300,000); activation, % at 12.5 µM; AID 588334; SK-MEL-5 TRPM1-promoter luciferase, 24 h; % of positive control, neutral wells = 0;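 active means mean activation of at least 80% with every replicate also reaching 80%; inconclusive means mean reaches 80% but some replicate falls short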
MITF TRPM1 inh – reduces MITF-dependent TRPM1 promoter luciferase signal; actives 0.83% (n = 330,000); SK-MEL-5 TRPM1 promoter luciferase, 24 h; inhibition, % at 12.5 µM;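 active means mean inhibition across replicates of 60% or more, whatever share of single replicates reaches that level; inconclusive means some that reach 60%, reason not given; inactive means mean inhibition across replicates below 60%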
LGR2 inh – blocks bursicon-induced cAMP signaling via Drosophila LGR2. actives 0.35% (n = 380,000). inhibition, % at 9.99 µM. HEK293 LGR2, CRE-luciferase, bursicon-stimulated, 4 h;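 active means drop in luminescence signal, shown as inhibition above about 50% in the replicate tests, limit read from the data, passing the limit was not always enough; inconclusive means probably only some replicates passing the limit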;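 further: agonist challenge used bursicon conditioned medium at about half maximal strength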
TWEAK-Fn14 inh – blocks TWEAK-Fn14 interaction in a reporter cell assay; TWEAK-stimulated Fn14 reporter cells, luciferase luminescence, 8 h; inhibition, % at 10 µM; actives 2% (n = 360,000); in the data active means inhibition above about 50%
A number is an active result; - = inactive; ? = inconclusive; . = no result given. In the library only some 3% were active in any assay of this set; here they are far more common.

SMILES	TROY signal inh	LMP1 NFkB inh	MITF act	MITF TRPM1 inh	LGR2 inh	TWEAK-Fn14 inh
COCCCNC(=O)c1ccc2c3c(onc13)-c1ccccc1C2=O	-	-	.	83	.	-
O=C(Nc1ccc2c(c1)[C@H]1C[C@H](CC(=O)N3CCCCC3)O[C@H](CO)[C@H]1O2)c1ccc2c(c1)OCO2	.	.	.	.	-	.
O=[N+]([O-])c1cccc(C=NNc2ccc3ccccc3n2)c1O	75.4	-	-	79.0	81.3	97.3
Cc1ccc(Cc2c(C3CCCCC3)nc3c4ccccc4ccn23)cc1	69	.	.	.	-	60
Cc1ccc(S(=O)(=O)Nc2ccc3c(c2)C(=O)N([C@H](C)CO)C[C@@H](C)[C@H](CN(C)C(=O)Nc2c(C)noc2C)O3)cc1	.	.	.	.	-	.
Cc1nc(Nc2ccc(C(=O)O)cc2)sc1-c1ccccc1	56	-	-	-	.	93
COc1ccc(NC(=O)N(C)C[C@@H]2Oc3c(NC(=O)Nc4ccc(C(F)(F)F)cc4)cccc3C(=O)N([C@@H](C)CO)C[C@@H]2C)cc1	.	.	.	.	-	.
COCC(=O)Nc1ccc2c(c1)C(=O)N(C)C[C@@H](OC)[C@@H](C)CN(CC1CC1)[C@H](C)CO2	.	.	.	.	-	.
CCC(=O)N1C[C@H](C)[C@H](OC)CN(C)C(=O)c2cc(NC(=O)COC)ccc2OC[C@H]1C	.	.	.	.	-	.
C[C@@H]1CN([C@@H](C)CO)C(=O)c2cccc(NS(=O)(=O)c3ccc(Cl)cc3)c2O[C@@H]1CN(C)C(=O)Nc1ccc(C(F)(F)F)cc1	.	.	.	.	-	.
CN(C(=O)c1cnc(N2CCN(c3ncccn3)CC2)c2ccccc12)c1ccc(Cl)cc1	-	-	-	-	-	-
CCCOc1cccc(-c2cc(C(=O)N/N=C/c3ccccn3)c3ccccc3n2)c1	-	-	-	90	-	94
C[C@H]1CN([C@@H](C)CO)S(=O)(=O)c2ccc(-c3cccc(C#N)c3)cc2O[C@@H]1CN(C)C(=O)C1CC1	.	.	.	.	-	.
C[C@H](CO)N1C[C@H](C)[C@H](CN(C)Cc2ccccc2O)OCc2cn(nn2)CCCC1=O	.	.	.	.	-	.
COc1ccc(OC)c(/C=C/C(=O)N2CCCc3ccccc32)c1	-	-	-	-	-	-
CCS(=O)(=O)c1c([N+](=O)[O-])ncn1C	-	-	-	-	-	-
CCc1ccccc1OCCCN1CCCC1	-	-	-	-	-	59
COc1ccc(-c2c(C(F)(F)F)[nH]n3c(=O)cc(-c4ccccc4)nc23)cc1	51	-	.	-	-	-
O=C(Nc1cccc(-c2nc3cccnc3s2)c1)c1ccco1	-	-	-	-	-	-
C[C@@H]1CCCCO[C@H](CN(C)C(=O)Nc2cccc3ccccc23)[C@H](C)CN([C@H](C)CO)C(=O)c2cc(NS(=O)(=O)c3cn(C)cn3)ccc2O1	.	.	.	.	-	.
O=C(Nc1ccc(F)cc1)N1C[C@H]2[C@@H](c3ccccc31)[C@@H](CO)N2C(=O)c1ccc(F)cc1	.	.	.	.	-	.
COCCNC(=O)c1cc(-c2ccncc2)nc2ccc(S(=O)(=O)N3CCOCC3)cc12	64.5	-	-	-	-	-
Cn1cccc1-c1cc(C(=O)N2CCc3c([nH]c4ccccc34)C2c2ccccn2)[nH]n1 (stereo not given)	-	55	-	-	-	-
CCCNC(=O)N1CC2(CCN(C(=O)Cc3cccnc3)CC2)c2c([nH]c3cc(OC)ccc23)[C@H]1CO	.	.	.	.	-	.
CC(C)NC(=O)c1cc(-c2ccc(Br)cc2)on1	-	-	111	-	.	-
SMILES	TROY signal inh	LMP1 NFkB inh	MITF act	MITF TRPM1 inh	LGR2 inh	TWEAK-Fn14 inh
N#Cc1cc2nc(O)c(O)nc2cc1[N+](=O)[O-]	-	-	-	-	.	-
CC(C)Sc1nc(SCC(=O)NCc2ccco2)c2c3c(sc2n1)COC(C)(C)C3	79	-	-	-	.	79
C[C@@H]1CCCCO[C@H](CN(C)S(=O)(=O)c2ccccc2)[C@H](C)CN([C@@H](C)CO)C(=O)c2cc(NC(=O)Nc3ccc(C(F)(F)F)cc3)ccc2O1	.	.	.	.	-	.
C[C@@H]1CN([C@H](C)CO)C(=O)c2cc(C#CC3CCCCC3)cnc2O[C@H]1CN(C)Cc1cncnc1	.	.	.	.	-	.
NS(=O)(=O)c1ccc(CCNc2ccn3nc(-c4cccc(C(F)(F)F)c4)cc3n2)cc1	66	.	.	.	-	80
CCOC(=O)c1c(N2C(=O)Nc3cc(Cl)c(Cl)cc3N2O)sc2c1CCCCC2	53	-	-	-	.	-
COc1cc(/C=C/C(=O)N2C(=O)c3cccc(N)c3C2=O)cc(OC)c1OC	-	-	-	-	-	92
COCC(=O)Nc1ccc2c(c1)OC[C@H](C)N(Cc1cccnc1)C[C@@H](C)[C@@H](OC)CN(C)C2=O	.	.	.	.	-	.
Cc1nc2ccccc2nc1SCC(=O)c1ccccc1	-	-	-	-	-	60
Cc1cccc(OCC(=O)Nc2nc3ccc([N+](=O)[O-])cc3s2)c1	59	-	-	-	.	-
COc1cc(NC(=O)Cn2ncc(Cl)c(Cl)c2=O)c(C)cc1[N+](=O)[O-]	68	81	-	103	105	98
O=C(CSCC(=O)N1CCCCC1)Nc1nc(-c2cccs2)cs1	-	-	-	-	-	-
Cc1ccc(C)c(N2C(=O)CC(Cc3ccccc3)C2=O)c1 (stereo not given)	-	75	-	-	-	-
CCc1ccc(NC(=O)c2cc(-c3ccco3)on2)cc1	-	-	101	-	.	-
COCC(=O)N(C)C[C@@H]1Oc2cc(-c3cccnc3)ccc2S(=O)(=O)N([C@@H](C)CO)C[C@@H]1C	.	.	.	.	-	.
COc1ccc(-c2c[n+](CC(=O)OC3CC(C)CCC3C(C)C)c3n2CCC3)cc1 (stereo not given)	-	-	-	86.2	-	-
CCCN(CCC)c1ncnc2c1cnn2-c1ccc(OC)cc1	62	-	128	-	.	53
CO[C@@H](CN(C)S(=O)(=O)c1ccc(F)cc1)[C@H](C)CN([C@@H](C)CO)S(=O)(=O)c1cccc(Cl)c1	.	.	.	.	-	.
CCOc1cc2c3c(c1)C(C)=CC(C)(C)N3C(=O)C2=O	-	-	-	-	-	-
C[C@H]1CN([C@@H](C)CO)C(=O)c2cc(NS(=O)(=O)c3cccs3)ccc2O[C@H]1CN(C)C(=O)NC1CCCCC1	.	.	.	.	-	.
COc1ccc(Cc2c(-c3ccco3)nc3ccc(Br)cn23)c(C)c1	-	.	.	.	-	57
O=C(NC1=C(Nc2ccc(Cl)cc2)C(=O)c2ccccc2C1=O)c1ccccc1	-	-	-	72	.	-
Cc1cc(C(=O)CSc2nnnn2C)c(C)n1-c1ccc2c(c1)OCCO2	52.4	-	-	-	.	-
O=C(OCc1nc2ccc(Cl)cc2n1CCO)c1ccc(O)cc1	77	-	-	-	-	67
CNC[C@@H]1Oc2c(NC(=O)NC(C)C)cccc2C(=O)N([C@@H](C)CO)C[C@H]1C	.	.	.	.	-	.
SMILES	TROY signal inh	LMP1 NFkB inh	MITF act	MITF TRPM1 inh	LGR2 inh	TWEAK-Fn14 inh
O=C(NNC(=S)Nc1ccccc1Cl)c1ccccc1	-	-	93	-	-	-
CC1(C)SC2c3ccccc3C(=O)N2[C@@H]1C(=O)NCCCN1CCOCC1 (stereo not given in full)	-	70.6	-	-	.	-
O=C(CCCn1c(=S)[nH]c2ccsc2c1=O)Nc1ccc2c(c1)OCCO2	82.1	-	-	-	-	88.7
O=C(Nc1ccccc1C(=O)N1CCCCC1)c1cccc(S(=O)(=O)N2CCOCC2)c1	.	-	-	-	.	59.5
CCOC(=O)Cc1c(C)nc2c(-c3ccccc3)cnn2c1C	-	-	-	-	-	-
Cc1ccc(C(=O)NCC(=O)NC2CCCC2)cc1	-	-	-	-	-	-
C[C@H](CO)N1C[C@H](C)[C@H](CN(C)C(=O)Nc2ccccc2)Oc2ccc(NC(=O)Nc3ccc4c(c3)OCO4)cc2CC1=O	.	.	.	.	-	.
